# Measurements: PubChem BioAssay AID2284200 (EPA ToxCast)
# Calls of active or inactive are those of the source. Rule for the calls: active = hit-call score of the fitted dose curve at least 0.9, where 1 is the maximum; inactive = score below 0.9.
# Assay: ERF_TW_NR_rI2: Eurofins (ERF) Radioligand Binding LeadHunter Assay for rat Imidazoline I2 Central Antagonism
# Method: ERF_TW_NR_rI2 is a biochemical, single-readout assay that uses extracted gene-proteins in a cell-free assay. Measurements were taken 0.5 hour after chemical dosing in a 96-well plate. See Imidazoline I2, Central Rat Binding (Antagonist Radioligand) Assay, Panlabs.ERF_TW_NR_rI2 is an assay component calculated from the ERF_TW_NR_rI2 assay. It is designed to measure radioligand binding using a type of binding reporter as detected by scintillation counting with radiometry technology.Data from the assay component ERF_TW_NR_rI2 was analyzed at the assay endpoint, ERF_TW_NR_rI2, in the positive analysis fitting direction relative to DMSO as the negative control and baseline of activity. Using a type of binding reporter, loss-of-signal activity can be used to understand changes in radioligand binding as they relate to gene NISCH (homolog). To generalize the intended target to other relatable targets, this assay endpoint is annotated to the oxidoreductase intended target family, where the subfamily is imidazoline receptor.
# Brains (except cerebella) of male Wistar derived rats weighing 175 +/- 25 g are used to prepare imidazoline I2 receptors in modified Tris-HCl buffer pH 7.4. A 15 mg aliquot is incubated with 2 nM [3H] Idazoxan for 30 minutes at 25C. […] Membranes are filtered and washed, the filters are then counted to determine [3H] […]
row,Compound,outcome
1,COc1cc(CCC(=O)CC(=O)CCc2ccc(O)c(OC)c2)ccc1O,inactive
